# Source: paper PMC7862700, “An all-to-all approach to the identification of sequence-specific readers for epigenetic DNA modifications on cytosine”
# Experiments:
# Experiment in all cases: DAPPL (digital affinity profiling via proximity ligation, sequencing); 10 mM Tris-HCl pH 7.5, 50 mM NaCl, 1 mM DTT, 4% glycerol, room temperature, 30 min; GST-TFs on glutathione beads, 16-mer random dsDNA library, 0.1% formaldehyde crosslink after washing; high values mean tight binding
# [1] = molecular target: T1, FLI1 (Homo sapiens, UniProt Q01543 1-452); conditions: protein: recombinant; tags: N-terminal GST; dsDNA, one strand shown
# T1 sequence: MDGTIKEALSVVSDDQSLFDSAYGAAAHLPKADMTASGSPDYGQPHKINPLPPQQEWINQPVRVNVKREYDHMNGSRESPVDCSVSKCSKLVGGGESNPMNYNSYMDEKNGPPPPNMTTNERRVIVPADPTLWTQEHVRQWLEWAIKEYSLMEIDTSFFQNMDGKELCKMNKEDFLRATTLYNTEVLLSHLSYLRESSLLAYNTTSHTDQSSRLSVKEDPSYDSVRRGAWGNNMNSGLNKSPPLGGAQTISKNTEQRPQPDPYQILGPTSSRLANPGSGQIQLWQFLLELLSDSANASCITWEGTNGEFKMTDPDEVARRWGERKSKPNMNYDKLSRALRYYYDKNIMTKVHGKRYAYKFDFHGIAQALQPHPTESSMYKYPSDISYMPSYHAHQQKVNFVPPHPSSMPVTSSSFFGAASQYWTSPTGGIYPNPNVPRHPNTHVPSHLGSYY
# Summary of the method: (§1)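 The binding signal reported is, for every hexamer, its read frequency for a factor over its read frequency for the tag-only sample. Reads came from pools of yeast-expressed, GST-fused human transcription factors on glutathione beads, barcoded with DNA and mixed with that sample, which were incubated with 200 nmole of a random double-stranded 16-mer DNA library in Tris/NaCl/DTT/glycerol buffer at room temperature for 30 min. After washing, the pools were crosslinked with 0.1% formaldehyde, proximity-ligated with BsaI/T4 ligase for 1 h at 37 °C, PCR-amplified and sequenced on an Illumina NextSeq500.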
# [2] = molecular target: T2, ELK1 (Homo sapiens, UniProt P19419 1-428); conditions: protein: recombinant; tags: N-terminal GST; dsDNA, one strand shown
# T2 sequence: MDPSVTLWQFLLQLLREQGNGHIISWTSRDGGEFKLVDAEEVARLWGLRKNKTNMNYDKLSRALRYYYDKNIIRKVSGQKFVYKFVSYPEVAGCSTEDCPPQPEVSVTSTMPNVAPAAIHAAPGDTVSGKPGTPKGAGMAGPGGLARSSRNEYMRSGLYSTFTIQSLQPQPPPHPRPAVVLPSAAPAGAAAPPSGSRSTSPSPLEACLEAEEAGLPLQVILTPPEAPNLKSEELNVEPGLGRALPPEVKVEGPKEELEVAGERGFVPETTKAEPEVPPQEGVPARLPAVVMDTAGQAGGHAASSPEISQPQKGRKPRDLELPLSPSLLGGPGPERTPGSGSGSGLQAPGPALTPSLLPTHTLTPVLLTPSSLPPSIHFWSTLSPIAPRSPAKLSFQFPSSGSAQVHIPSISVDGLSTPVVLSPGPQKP
# Summary of the method: as §1
# [3] = molecular target: ELF1 (Homo sapiens, UniProt P32519 1-619); conditions: protein: recombinant; tags: N-terminal GST; dsDNA, one strand shown
# Chain of ELF1 (P32519 whole entry): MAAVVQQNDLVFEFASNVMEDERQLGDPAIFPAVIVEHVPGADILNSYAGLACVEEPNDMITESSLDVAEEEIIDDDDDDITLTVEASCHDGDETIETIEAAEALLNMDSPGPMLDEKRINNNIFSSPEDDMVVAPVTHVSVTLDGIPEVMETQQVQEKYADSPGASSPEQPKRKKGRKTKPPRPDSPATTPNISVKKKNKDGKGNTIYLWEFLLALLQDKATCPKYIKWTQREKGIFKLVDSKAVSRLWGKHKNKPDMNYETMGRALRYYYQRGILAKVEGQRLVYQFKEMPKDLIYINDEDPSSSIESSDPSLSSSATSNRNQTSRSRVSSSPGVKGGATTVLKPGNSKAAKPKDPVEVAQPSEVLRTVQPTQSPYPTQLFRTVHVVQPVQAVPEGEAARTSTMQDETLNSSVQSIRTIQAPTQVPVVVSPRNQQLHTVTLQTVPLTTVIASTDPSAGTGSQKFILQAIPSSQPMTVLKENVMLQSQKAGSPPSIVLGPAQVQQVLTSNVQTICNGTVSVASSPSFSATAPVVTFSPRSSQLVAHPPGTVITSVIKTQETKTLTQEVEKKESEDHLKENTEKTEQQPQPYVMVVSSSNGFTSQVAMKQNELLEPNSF
# Summary of the method: as §1
# [4] = molecular target: SPI1 (Homo sapiens, UniProt P17947 1-270); conditions: protein: recombinant; tags: N-terminal GST; dsDNA, one strand shown
# Summary of the method: as §1
# [5] = molecular target: SPIB (Homo sapiens, UniProt Q01892 1-262); conditions: protein: recombinant; tags: N-terminal GST; dsDNA, one strand shown
# Chain of SPIB (Q01892 whole entry): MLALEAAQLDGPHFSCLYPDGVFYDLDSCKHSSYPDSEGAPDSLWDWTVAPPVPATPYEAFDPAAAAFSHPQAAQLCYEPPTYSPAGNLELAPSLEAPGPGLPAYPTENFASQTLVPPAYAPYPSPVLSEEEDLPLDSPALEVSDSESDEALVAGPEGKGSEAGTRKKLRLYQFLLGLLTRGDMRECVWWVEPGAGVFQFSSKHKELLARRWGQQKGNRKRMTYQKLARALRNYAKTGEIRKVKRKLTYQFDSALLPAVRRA
# Summary of the method: as §1
# [6] = molecular target: T3, ELK3 (Homo sapiens, UniProt P41970 1-407); conditions: protein: recombinant; tags: N-terminal GST; dsDNA, one strand shown
# T3 sequence: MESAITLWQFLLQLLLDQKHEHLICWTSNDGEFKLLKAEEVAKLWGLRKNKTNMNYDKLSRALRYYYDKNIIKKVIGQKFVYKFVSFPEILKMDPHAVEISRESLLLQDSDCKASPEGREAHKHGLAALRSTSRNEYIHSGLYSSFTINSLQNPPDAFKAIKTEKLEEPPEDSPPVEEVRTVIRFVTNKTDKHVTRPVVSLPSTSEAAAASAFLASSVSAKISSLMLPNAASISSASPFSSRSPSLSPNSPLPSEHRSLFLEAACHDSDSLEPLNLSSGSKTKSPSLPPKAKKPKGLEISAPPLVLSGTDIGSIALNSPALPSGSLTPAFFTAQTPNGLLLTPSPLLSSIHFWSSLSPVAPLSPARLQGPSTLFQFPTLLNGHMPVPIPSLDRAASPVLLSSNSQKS
# Summary of the method: as §1
# [7] = molecular target: T4, FEV (Homo sapiens, UniProt Q99581 1-238); conditions: protein: recombinant; tags: N-terminal GST; dsDNA, one strand shown
# T4 sequence: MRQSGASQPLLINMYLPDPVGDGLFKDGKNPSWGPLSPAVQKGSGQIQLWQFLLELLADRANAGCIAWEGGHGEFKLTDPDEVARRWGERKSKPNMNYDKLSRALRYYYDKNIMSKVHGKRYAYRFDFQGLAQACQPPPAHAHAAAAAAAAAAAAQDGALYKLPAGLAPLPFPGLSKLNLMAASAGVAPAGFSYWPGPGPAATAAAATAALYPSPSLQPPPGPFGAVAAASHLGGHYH
# Summary of the method: as §1
# [8] = molecular target: ETV5 (Homo sapiens, UniProt P41161 1-510); conditions: protein: recombinant; tags: N-terminal GST; dsDNA, one strand shown
# Chain of ETV5 (P41161 whole entry): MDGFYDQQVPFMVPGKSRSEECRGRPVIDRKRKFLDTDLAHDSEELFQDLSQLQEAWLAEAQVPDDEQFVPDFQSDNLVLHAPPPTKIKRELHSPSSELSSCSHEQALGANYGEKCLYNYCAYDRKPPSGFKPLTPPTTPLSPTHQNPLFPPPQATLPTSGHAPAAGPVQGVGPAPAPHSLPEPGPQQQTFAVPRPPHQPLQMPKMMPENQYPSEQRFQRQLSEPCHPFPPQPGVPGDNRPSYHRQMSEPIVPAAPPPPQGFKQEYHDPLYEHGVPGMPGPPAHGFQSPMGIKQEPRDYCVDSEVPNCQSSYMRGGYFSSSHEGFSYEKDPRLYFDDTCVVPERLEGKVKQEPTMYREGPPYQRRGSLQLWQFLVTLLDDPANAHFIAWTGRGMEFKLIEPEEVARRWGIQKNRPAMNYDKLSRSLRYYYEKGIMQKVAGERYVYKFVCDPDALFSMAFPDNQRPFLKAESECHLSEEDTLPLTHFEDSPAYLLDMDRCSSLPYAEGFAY
# Summary of the method: as §1
# [9] = molecular target: HSF1 (Homo sapiens, UniProt Q00613 1-529); conditions: protein: recombinant; tags: N-terminal GST; chain copies: 3; dsDNA, one strand shown
# Chain of HSF1 (Q00613 whole entry): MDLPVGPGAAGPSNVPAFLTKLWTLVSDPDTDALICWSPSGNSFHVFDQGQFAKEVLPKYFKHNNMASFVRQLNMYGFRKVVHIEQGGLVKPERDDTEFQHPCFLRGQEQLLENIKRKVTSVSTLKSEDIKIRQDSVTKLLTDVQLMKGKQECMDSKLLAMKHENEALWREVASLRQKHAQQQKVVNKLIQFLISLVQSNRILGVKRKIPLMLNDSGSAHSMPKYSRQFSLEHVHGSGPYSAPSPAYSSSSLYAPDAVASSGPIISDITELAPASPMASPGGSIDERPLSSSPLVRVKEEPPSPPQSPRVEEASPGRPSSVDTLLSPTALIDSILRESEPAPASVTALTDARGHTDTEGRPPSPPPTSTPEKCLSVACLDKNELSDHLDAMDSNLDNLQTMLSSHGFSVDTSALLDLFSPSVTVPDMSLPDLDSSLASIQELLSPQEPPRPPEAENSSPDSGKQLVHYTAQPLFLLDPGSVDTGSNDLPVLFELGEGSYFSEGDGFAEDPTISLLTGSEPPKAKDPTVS
# Summary of the method: as §1
# [10] = molecular target: T5, SPIC (Homo sapiens, UniProt Q8N5J4 1-248); conditions: protein: recombinant; tags: N-terminal GST; dsDNA, one strand shown
# T5 sequence: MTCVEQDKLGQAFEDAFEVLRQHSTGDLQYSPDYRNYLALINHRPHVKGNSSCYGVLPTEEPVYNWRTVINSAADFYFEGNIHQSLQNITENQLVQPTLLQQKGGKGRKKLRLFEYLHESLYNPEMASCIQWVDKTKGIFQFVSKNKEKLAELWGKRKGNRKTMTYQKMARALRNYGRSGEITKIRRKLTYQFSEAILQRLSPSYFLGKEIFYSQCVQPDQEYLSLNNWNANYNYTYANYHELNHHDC
# Summary of the method: as §1
# [11] = molecular target: ELF4 (Homo sapiens, UniProt Q99607 1-663); conditions: protein: recombinant; tags: N-terminal GST; dsDNA, one strand shown
# Chain of ELF4 (Q99607 whole entry): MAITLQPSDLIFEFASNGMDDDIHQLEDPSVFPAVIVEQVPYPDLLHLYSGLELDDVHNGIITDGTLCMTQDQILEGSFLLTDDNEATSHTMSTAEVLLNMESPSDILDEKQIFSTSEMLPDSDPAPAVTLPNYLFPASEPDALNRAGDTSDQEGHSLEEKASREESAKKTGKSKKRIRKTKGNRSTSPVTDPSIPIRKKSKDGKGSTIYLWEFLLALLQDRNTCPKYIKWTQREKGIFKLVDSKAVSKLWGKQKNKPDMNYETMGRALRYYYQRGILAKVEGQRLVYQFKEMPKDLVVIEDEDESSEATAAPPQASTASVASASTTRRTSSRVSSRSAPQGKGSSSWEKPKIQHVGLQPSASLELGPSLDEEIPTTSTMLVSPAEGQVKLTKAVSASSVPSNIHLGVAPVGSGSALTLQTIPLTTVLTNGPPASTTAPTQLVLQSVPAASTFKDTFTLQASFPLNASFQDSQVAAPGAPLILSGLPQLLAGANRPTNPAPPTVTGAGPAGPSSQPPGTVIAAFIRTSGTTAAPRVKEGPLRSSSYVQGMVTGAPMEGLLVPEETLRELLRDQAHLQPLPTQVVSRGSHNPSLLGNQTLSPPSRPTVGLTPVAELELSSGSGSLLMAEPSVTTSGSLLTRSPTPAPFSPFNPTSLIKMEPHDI
# Summary of the method: as §1
# [12] = molecular target: T6, ELK4 (Homo sapiens, UniProt P28324-2 1-405); conditions: protein: recombinant; tags: N-terminal GST; dsDNA, one strand shown
# T6 sequence: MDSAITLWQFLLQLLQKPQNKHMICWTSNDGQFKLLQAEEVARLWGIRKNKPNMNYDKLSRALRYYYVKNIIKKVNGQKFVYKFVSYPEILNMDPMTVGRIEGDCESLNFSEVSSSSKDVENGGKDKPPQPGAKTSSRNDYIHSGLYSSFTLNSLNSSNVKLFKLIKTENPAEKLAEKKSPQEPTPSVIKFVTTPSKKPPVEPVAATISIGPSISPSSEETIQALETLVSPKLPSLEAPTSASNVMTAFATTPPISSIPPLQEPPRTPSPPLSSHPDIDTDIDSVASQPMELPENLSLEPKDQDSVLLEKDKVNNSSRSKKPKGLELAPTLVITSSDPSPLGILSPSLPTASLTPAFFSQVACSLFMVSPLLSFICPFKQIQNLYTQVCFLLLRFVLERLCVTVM
# Summary of the method: as §1
# [13] = molecular target: T7, ETV2 (Homo sapiens, UniProt O00321 1-342); conditions: protein: recombinant; tags: N-terminal GST; dsDNA, one strand shown
# T7 sequence: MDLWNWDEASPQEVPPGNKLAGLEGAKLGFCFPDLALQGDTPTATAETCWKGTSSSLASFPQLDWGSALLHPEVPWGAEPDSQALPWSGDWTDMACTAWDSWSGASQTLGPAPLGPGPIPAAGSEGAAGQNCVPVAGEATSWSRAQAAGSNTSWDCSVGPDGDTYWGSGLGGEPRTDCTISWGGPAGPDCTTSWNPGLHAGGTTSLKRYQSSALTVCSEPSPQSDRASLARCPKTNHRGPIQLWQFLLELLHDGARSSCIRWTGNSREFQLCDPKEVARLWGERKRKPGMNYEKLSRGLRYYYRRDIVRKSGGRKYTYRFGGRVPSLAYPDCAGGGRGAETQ
# Summary of the method: as §1
# [14] = molecular target: T8, ELF3 (Homo sapiens, UniProt P78545 1-371); conditions: protein: recombinant; tags: N-terminal GST; dsDNA, one strand shown
# T8 sequence: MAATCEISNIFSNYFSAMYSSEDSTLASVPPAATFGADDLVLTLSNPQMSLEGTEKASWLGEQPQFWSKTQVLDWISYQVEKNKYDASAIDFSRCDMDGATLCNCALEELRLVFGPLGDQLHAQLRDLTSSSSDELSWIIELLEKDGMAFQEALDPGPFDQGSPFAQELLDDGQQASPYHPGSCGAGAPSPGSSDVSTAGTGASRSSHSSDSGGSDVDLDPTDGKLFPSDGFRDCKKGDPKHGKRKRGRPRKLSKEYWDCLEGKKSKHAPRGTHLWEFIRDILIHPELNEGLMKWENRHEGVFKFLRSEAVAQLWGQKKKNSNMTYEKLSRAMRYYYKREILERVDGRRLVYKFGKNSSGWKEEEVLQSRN
# Summary of the method: as §1
# [15] = molecular target: CRX (Homo sapiens, UniProt O43186 1-299); conditions: protein: recombinant; tags: N-terminal GST; dsDNA, one strand shown
# Chain of CRX (O43186 whole entry): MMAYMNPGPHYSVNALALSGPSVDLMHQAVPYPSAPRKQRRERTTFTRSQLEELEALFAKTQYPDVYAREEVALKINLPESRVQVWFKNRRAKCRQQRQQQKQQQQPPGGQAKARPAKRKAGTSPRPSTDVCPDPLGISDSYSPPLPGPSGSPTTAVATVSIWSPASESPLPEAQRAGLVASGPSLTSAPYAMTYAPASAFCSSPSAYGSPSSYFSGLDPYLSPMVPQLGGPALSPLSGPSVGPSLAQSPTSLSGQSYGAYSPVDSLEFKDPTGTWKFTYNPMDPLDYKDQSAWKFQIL
# Summary of the method: as §1
# [16] = molecular target: ETV1 (Homo sapiens, UniProt P50549 1-477); conditions: protein: recombinant; tags: N-terminal GST; dsDNA, one strand shown
# Chain of ETV1 (P50549 whole entry): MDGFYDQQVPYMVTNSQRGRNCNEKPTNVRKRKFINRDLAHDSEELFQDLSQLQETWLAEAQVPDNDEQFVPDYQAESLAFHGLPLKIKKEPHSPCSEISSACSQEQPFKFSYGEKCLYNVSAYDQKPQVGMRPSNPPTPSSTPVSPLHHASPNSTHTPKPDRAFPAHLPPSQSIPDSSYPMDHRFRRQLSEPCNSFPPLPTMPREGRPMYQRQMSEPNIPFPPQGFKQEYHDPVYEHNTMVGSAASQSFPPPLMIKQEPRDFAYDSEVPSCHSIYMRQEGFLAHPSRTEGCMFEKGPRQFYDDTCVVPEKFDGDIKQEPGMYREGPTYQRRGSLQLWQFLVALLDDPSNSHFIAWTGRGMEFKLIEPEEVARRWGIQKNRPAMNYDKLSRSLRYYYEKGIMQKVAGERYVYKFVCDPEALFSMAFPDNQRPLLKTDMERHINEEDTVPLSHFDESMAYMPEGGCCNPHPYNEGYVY
# Summary of the method: as §1
sequence,measurement,setting,value
TTCCAG,binding signal,[1],"1.03 fold enrichment (6-mer frequency, TF over GST control)"
same,binding signal,[2],"1.02 fold enrichment (6-mer frequency, TF over GST control)"
same,binding signal,[3],"1.02 fold enrichment (6-mer frequency, TF over GST control)"
same,binding signal,[4],"1.05 fold enrichment (6-mer frequency, TF over GST control)"
same,binding signal,[5],"1.1 fold enrichment (6-mer frequency, TF over GST control)"
same,binding signal,[6],"1.07 fold enrichment (6-mer frequency, TF over GST control)"
same,binding signal,[7],"1.05 fold enrichment (6-mer frequency, TF over GST control)"
same,binding signal,[8],"1.06 fold enrichment (6-mer frequency, TF over GST control)"
same,binding signal,[9],"3.69 fold enrichment (6-mer frequency, TF over GST control)"
same,binding signal,[10],"1.02 fold enrichment (6-mer frequency, TF over GST control)"
same,binding signal,[11],"1.17 fold enrichment (6-mer frequency, TF over GST control)"
same,binding signal,[12],"1.15 fold enrichment (6-mer frequency, TF over GST control)"
same,binding signal,[13],"1.12 fold enrichment (6-mer frequency, TF over GST control)"
same,binding signal,[14],"1.05 fold enrichment (6-mer frequency, TF over GST control)"
same,binding signal,[15],"1.68 fold enrichment (6-mer frequency, TF over GST control)"
same,binding signal,[16],"1.05 fold enrichment (6-mer frequency, TF over GST control)"
